Compound activity: PubChem BioAssay, several laboratories
Only some compounds are listed: those with a hit (about 6.2% of all), similar ones and a draw of the others.
Cardio protect: protects H9c2 cardiomyocytes from peroxide injury; actives 0.63% (n = 360,000); protection from H2O2 cell death, % at 20 µM; H2O2 injury protection, ATPLite, 2 h;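 active = compounds giving at least 50% protection of heart cells from peroxide-induced death in the single-dose screen, raw or plate-pattern-corrected value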;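 note: 0% = DMSO wells with peroxide and 100% = DMSO wells without peroxide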
NTR1 agonist: activates human neurotensin receptor 1. NTR1-U2OS beta-arrestin-GFP spot imaging, agonist mode. activation, % at 20 µM. actives 0.17% (n = 330,000). AID 493036;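 active = activation at or above 40% of the spot to cytoplasm intensity ratio, with at least 20 cells analyzed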;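 note: 0% = DMSO without peptide and 100% = 100 nM NTR1 peptide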
SUMO Mot1 rescue: SUMOylation pathway inhibition by Mot1-301 growth rescue | S. cerevisiae Mot1-301 growth rescue, ATP luminescence, 38.5C; percent above DMSO median, 100 means doubled | growth rescue, % at 18.8 µM | actives 1% (n = 320,000) | AID 2716;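 active = every valid replicate shows activation above 250% relative to neutral control wells; inactive = the rest, any valid replicate at or below 250%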;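 note: OY570 slx delta 5 strain wells were the positive control but not used for scaling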
AI-2 QS modul: Vibrio harveyi AI-2 quorum sensing modulation; AID 2094; actives 0.4% (n = 300,000); activity change, % at 7.5 µM; Vibrio harveyi JMH597 AI-2 luminescence/OD600 ratio, 9 h; stronger effect = lower value; strain lacks LuxN and CqsS sensors; 0 = neutral-control median; in the data active = activity change below about -75%, passing the limit was not always enough;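 note: luminescence divided by OD600 gain over 9 h not by final OD600 alone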
GRIN3A LBD mod: NR3A (human) ligand-binding domain modulation; NR3A LBD differential scanning fluorimetry, Tm shift; 0% = protein alone, 100% = glycine-bound protein; Tm shift relative to glycine control, % at 25 µM; actives 2.5% (n = 340,000);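 active = melting temperature shift of at least 10% of the positive control shift, at one fixed dose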
AHR act: human AHR activation; P35869; AHR-responsive luciferase reporter cells, luminescence; activation, % at 5 µM; actives 2.5% (n = 320,000); AID 2796; in the data active = activation above about 47%;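 note: 0% = vehicle wells and 100% = reference agonist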
Target sequence (P35869 whole entry, looked up): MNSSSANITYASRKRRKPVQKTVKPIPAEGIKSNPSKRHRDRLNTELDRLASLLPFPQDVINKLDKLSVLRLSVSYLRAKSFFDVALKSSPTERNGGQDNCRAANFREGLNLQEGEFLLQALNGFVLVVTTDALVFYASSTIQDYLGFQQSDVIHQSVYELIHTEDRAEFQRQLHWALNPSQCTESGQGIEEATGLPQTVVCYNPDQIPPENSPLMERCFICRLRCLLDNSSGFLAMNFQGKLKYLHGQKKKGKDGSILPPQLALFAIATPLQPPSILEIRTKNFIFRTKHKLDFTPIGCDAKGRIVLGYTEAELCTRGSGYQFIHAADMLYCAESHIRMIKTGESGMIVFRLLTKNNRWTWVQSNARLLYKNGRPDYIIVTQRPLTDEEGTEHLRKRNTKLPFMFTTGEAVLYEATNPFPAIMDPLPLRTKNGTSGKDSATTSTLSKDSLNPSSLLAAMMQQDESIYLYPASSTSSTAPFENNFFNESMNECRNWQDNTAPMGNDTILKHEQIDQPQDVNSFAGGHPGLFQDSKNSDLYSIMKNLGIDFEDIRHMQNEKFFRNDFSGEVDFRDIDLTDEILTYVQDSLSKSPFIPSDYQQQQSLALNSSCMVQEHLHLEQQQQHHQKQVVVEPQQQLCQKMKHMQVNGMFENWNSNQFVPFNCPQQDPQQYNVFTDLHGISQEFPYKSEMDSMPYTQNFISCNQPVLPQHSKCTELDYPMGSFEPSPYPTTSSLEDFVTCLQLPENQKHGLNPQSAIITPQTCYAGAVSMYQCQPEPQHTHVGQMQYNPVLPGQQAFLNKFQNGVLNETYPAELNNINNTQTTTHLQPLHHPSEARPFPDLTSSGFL
Numbers without * were called inactive; x = not tested or not shown.

SMILES	Cardio protect	NTR1 agonist	SUMO Mot1 rescue	AI-2 QS modul	GRIN3A LBD mod	AHR act
CC1(C)CC(NS(=O)(=O)c2ccc(C(C)(C)C)cc2)CC(C)(C)N1	2.4	-0.6	-4.8	x	-0.7	1.6
Cc1nn(C)c(C(=O)Nc2ccc3c(c2)OCO3)c1[N+](=O)[O-]	1.4	0.3	61.3	8.1	0.6	x
O=C(c1cc2c(s1)CCCC2)N1CCN(CCO)CC1	1.1	0.7	-21.5	x	-5.9	1.0
COc1ccc(C(=O)NC(C)CCn2cccn2)cc1OC1CCN(C(C)C)CC1 (stereo not drawn)	1.6	-0.4	313.9	8.1	4.0	1.9
CC1CC(C)CN(S(=O)(=O)N2CCC(C(=O)NCCc3ccccc3)CC2)C1 (stereo not drawn)	-3.3	0.2	3.9	10.4	2.6	2.8
Cc1ccc(CNC(=O)C2CCCN(c3cnccn3)C2)cc1 (stereo not drawn)	-4.7	-0.2	-4.0	23.2	1.0	58.0*
Cc1cc(N)c2cc(NC(=O)/C=C/c3ccccc3Cl)ccc2n1	-32.3	1.9	-25.5	-0.9	18.0*	-2.9
c1ccc(-c2noc(-c3cccnc3)n2)cc1	-5.7	1.5	376.9	16.2	-1.0	59.0*
O=S(=O)(Nc1ccc(-c2nc3cccnc3s2)cc1)c1ccc(Cl)s1	-8.2	4.0	25.0	18.4	2.7	68.5*
O=C(Nc1nnc(-c2ccc(F)cc2)s1)c1ccco1	-7.9	5.9	2.4	19.0	0.6	-2.5
Cc1onc(-c2ccccc2)c1C(O)c1ccc(F)cc1 (stereo not drawn)	12.0	0.5	10.6	-1.6	0.2	0.4
COc1ccc(/C=C/C(=O)c2ccccc2O)cc1CN1CCOCC1	83.5*	0.1	515.5	9.2	-1.4	2.0
CC1(C)CC(=O)C2=C(C1)N(Cc1ccco1)C(=O)C2(NC(=O)c1cccnc1)C(F)(F)F (stereo not drawn)	-3.4	-0.4	13.7	13.7	-1.6	0.9
Cc1cc(Cl)c2oc(C(=O)N(C)Cc3ccon3)c(C)c2c1	-2.4	-0.9	-5.2	5.1	-3.1	0.9
Cc1ccc(C=NNc2nc3c([nH]2)c(=O)n(C)c(=O)n3C)cc1	70.4*	x	x	x	-11.3	x
CCOc1cc(N2CCOCC2)c(OCC)cc1NC(=O)COC(=O)c1ccc([N+](=O)[O-])o1	10.2	10.4	x	x	0.4	-0.5
OCC(CO)c1cnnc2ccccc12	-0.3	x	x	x	1.3	x
CC(OC(=O)/C=C/c1ccccc1)C(=O)N1CCc2ccccc21 (stereo not drawn)	-7.5	5.6	15.6	16.1	0.3	3.0
CC(=O)Nc1ccccc1C(=O)C(=O)Nc1ccc(F)c(Cl)c1	2.7	-1.9	-1.4	0.6	1.9	2.9
COc1ccc(C(=O)COC(=O)C(CCCCN2C(=O)C3C4C=CC(C4)C3C2=O)N2C(=O)C3C4C=CC(C4)C3C2=O)cc1 (stereo not drawn)	74.9*	1.4	x	17.3	1.5	-0.5
NS(=O)(=O)c1ccc(Nc2nc3ccccc3nc2NS(=O)(=O)c2cccc([N+](=O)[O-])c2)cc1	-3.3	0.6	2.7	39.1	32.0*	-0.3
O=C(COc1nsnc1N1CCOCC1)N/N=C/c1ccccc1O	72.9*	-1.8	240.1	24.8	-0.5	2.2
CC(=O)N1N=C(c2ccccc2)CC1c1ccccc1[N+](=O)[O-] (stereo not drawn)	1.9	1.8	-7.9	4.6	-3.0	35.3
COc1ccccc1NCc1cc(=O)oc2c(C)c(O)ccc12	14.2	1.4	-10.8	-9.6	-9.9	34.7
CCN(CC)C(=O)c1[nH]cnc1C(=O)Nc1ccc(Cl)cc1	-1.9	1.0	-9.1	x	2.4	74.7*
SMILES	Cardio protect	NTR1 agonist	SUMO Mot1 rescue	AI-2 QS modul	GRIN3A LBD mod	AHR act
CC(C)(C)CC(C)(C)c1ccc(O)c(Cc2ccc(Cl)cc2Cl)c1	-44.5	x	x	x	11.5*	x
O=C(Nc1ccnc(-c2cccnc2)n1)c1cccs1	10.2	2.2	459.0	5.8	-1.9	64.3*
COc1cccc(CNC(=O)[C@@H](C)N2C(=O)N3CCc4c([nH]c5ccc(OC)cc45)C3(C)C2=O)c1 (stereo partly drawn)	-7.4	-0.8	-3.9	-4.7	-1.8	1.1
C/C(=N\NC(=O)c1c(Br)c(C)nn1C)c1ccc(NC(=O)c2ccoc2C)cc1	51.5*	0.9	36.0	8.7	-0.3	7.7
CC(=O)NNC(=O)c1cc2c3ccccc3n(C)c2s1	-0.9	0.4	165.0	5.6	-0.8	74.6*
CCn1cc2nc(SCC(=O)Nc3ccc(OC)c(OC)c3)n(Cc3ccc(OC)cc3)c(=O)c2n1	3.2	-1.1	5.9	15.5	13.9*	0.9
CC(=O)Nc1cccc(NC(=S)Nc2cccc3ccccc23)c1	-13.3	3.3	-24.3	16.4	-0.8	28.0
CN(Cc1c(C(=O)N/N=C/c2ccccc2F)nnn1-c1nonc1N)c1ccccc1	-8.0	2.9	7.1	53.0	11.6*	3.8
